Shown are actives, neighbours in structure and some others; about 2.3% of the full set was active somewhere.
Mcl1-Bid inh: Mcl-1/Bid interaction inhibition | Q07820 | TR-FRET Mcl-1/Bid-Dy647 peptide binding, 1536-well | inhibition, % at 21.7 µM | 0.97% of 220,000 active;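 active = compounds that cut the binding signal by more than half at the single screening dose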;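 note: His-tagged Mcl-1 with europium anti-His antibody binding Bid BH3 peptide; 0% = Mcl-1 plus peptide wells and 100% = peptide-only wells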
Mcl-1 Bim block: human Bim-Mcl-1 interaction inhibition. Q07820. Bead-based flow cytometry, Bim peptide-Mcl-1 binding. inhibition, % at 10 µM. 0.1% of 190,000 active; in the data active = inhibition above about 40%;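 note: 0% = no compound tracer wells and 100% = peptide blocker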
MCL1 BIM primary: inhibitors of human MCL1 binding to BIM-BH3 peptide; Q07820; GST-MCL1 / FITC-Bim-BH3 fluorescence polarization; inhibition, % at 10.9 µM; 0.68% of 320,000 active;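 active = inhibition above the mean inhibition of all tested compounds plus 3 SD, set per campaign, cut at about 40% in these data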;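 note: 0% = DMSO wells and 100% = unlabeled Bim-BH3 peptide control; higher means more loss of mP so more displacement of Bim peptide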
BCLXL inh: inhibitors of human Bcl-xL | Q07817 | GST-Bcl-xL / FITC-Bim BH3 peptide fluorescence polarization | inhibition, % at 10.9 µM | 0.7% of 320,000 active | AID 2129;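 active = inhibition above the mean of all tested compounds plus 3 SD, cutoff set per campaign, cut at about 30% in these data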;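 note: 0% = DMSO wells and 100% = unlabeled Bim-BH3 peptide competitor; inhibitors lower millipolarization by displacing the labeled peptide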
GLD-1 RNA inh: GLD-1-TGE RNA interaction inhibition (C. elegans); inhibition, % at 5.96 µM; 0.44% of 320,000 active; purified GLD-1 + fluorescein TGE RNA, fluorescence polarization; Q17339;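 active = percent inhibition above a per-plate cutoff, the plate mean of test compounds plus 3 SD, cut at about 30% in these data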;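 note: 0% = DMSO wells with GLD-1 and probe and 100% = wells lacking GLD-1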
Target sequence (Q17339 whole entry, looked up): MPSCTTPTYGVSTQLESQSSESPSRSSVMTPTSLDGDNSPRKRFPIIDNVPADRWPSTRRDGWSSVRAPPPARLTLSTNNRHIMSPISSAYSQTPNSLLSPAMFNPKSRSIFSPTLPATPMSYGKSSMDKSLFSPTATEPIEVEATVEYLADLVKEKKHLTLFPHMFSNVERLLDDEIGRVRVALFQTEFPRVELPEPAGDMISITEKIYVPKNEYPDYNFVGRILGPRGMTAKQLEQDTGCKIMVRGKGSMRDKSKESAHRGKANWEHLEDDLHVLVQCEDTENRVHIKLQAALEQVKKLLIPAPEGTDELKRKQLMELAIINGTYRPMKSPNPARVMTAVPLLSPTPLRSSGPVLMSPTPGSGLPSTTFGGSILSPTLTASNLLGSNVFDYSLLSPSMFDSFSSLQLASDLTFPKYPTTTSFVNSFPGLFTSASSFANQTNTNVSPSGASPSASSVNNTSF
Mcl1-Noxa inh: Mcl-1/Noxa interaction inhibition; 1.5% of 220,000 active; AID 1022; TR-FRET Mcl-1/Noxa peptide binding, 2 h; inhibition, % at 21.7 µM;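 active = compounds that cut the protein-peptide binding signal by more than 50% relative to plate controls in a single-dose test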;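 note: His-tagged Mcl-1 with rhodamine Noxa BH3 peptide and terbium anti-His antibody; 0% = Mcl-1 plus Noxa peptide wells and 100% = peptide-only wells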
BCLXL inh confirm: counter-screen for MCL1 inhibitors: confirmation of human Bcl-xL inhibitors; shares compounds with MCL1 BIM primary; GST-Bcl-xL / FITC-Bim BH3 peptide FP binding; inhibition, % at 10.9 µM; 54% of 1,700 active; AID 2166;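 active = inhibition above a cutoff equal to the mean inhibition of all tested compounds plus 3 SD, cut at about 30% in these data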;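 note: 0% = DMSO wells and 100% = unlabeled Bim BH3 control peptide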
MCL1 inh confirm: confirmation of human MCL1 and BIM-BH3 interaction inhibitors | shares compounds with MCL1 BIM primary | GST-MCL1 / FITC-Bim-BH3 fluorescence polarization | inhibition, % at 10.9 µM | 61% of 1,700 active | AID 2168;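 active = inhibition above the average of all tested compounds plus 3 SD, cut at about 40% in these data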;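 note: 0% = DMSO wells and 100% = unlabeled Bim-BH3 control peptide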
Numbers without * were called inactive; / = no result given; + = active, no number.

SMILES | Mcl1-Bid inh | Mcl-1 Bim block | MCL1 BIM primary | BCLXL inh | GLD-1 RNA inh | Mcl1-Noxa inh | BCLXL inh confirm | MCL1 inh confirm
Cc1ccc(S(=O)(=O)N2CCCC2CNC(=O)C(=O)NCCN2CCOCC2)cc1 (configuration not stated) | / | / | 2 | 5 | 2 | / | / | /
O=C(O)c1cc2nc3c(c(C(F)(F)F)n2n1)CCc1ccccc1-3 | -25 | 1 | 15 | 15 | -9 | 2 | / | /
CN(CC1CCOCC1)C(=O)CC1C(=O)NCCN1Cc1ccc(F)c(F)c1 (configuration not stated) | / | / | 23 | 19 | 11 | / | / | /
O=C1C(Nc2cccc(O)c2)=C(N2CCCCC2)C(=O)c2ccccc21 | -62 | 3 | 55* | 57* | 71* | 30 | 19 | 37
COc1cc2c3nnc(-c4ccc(F)cc4)c-3cn(Cc3ccc(F)cc3)c2cc1OC | -36 | 0 | 58* | 72* | -11 | -43 | 84* | 83*
COc1ccc(OC)c2c1C(=O)C(Cl)=C(Cl)C2=O | -78 | / | 71* | 39* | 18 | 99* | 47* | 65*
Cc1ccc(C(=O)NCC(=O)OC(C)C(=O)NC2CCCc3ccccc32)cc1 (configuration not stated) | / | / | -1 | 1 | -1 | / | / | /
O=C(O)C(c1ccccc1)N1C(=O)/C(=C\c2ccc(O)c(O)c2)SC1=S (configuration not stated) | / | / | 70* | 17 | -72 | / | 63* | 88*
COc1ccc(OC)c(/C=C/c2nc3ccccc3[nH]c2=O)c1 | / | / | 83* | 78* | 75* | / | 98* | 99*
O=C(Nc1ccc(F)c([N+](=O)[O-])c1)C(=O)c1c(O)[nH]c2ccccc12 | -18 | 0 | 15 | 14 | 3 | 24 | / | /
COc1ccc(NS(=O)(=O)N2CCOCC2)cc1 | / | / | 0 | 0 | 11 | / | / | /
CC(=O)Nc1ccc(N/C=C2/CCCC2=O)cc1 | -62 | / | 80* | 8 | -2 | 3 | 1 | -2
CCCOc1ccc(N)cc1N | 1 | 4 | 124* | 117* | -5 | 76* | 40* | 45*
Cc1ccc(S(=O)(=O)NNC(=O)c2ccccc2O)cc1 | -46 | -1 | 44* | 16 | 0 | 30 | 12 | 29
Cn1c2ccccc2c2cc(/C=N/NC(=O)c3cc(O)ccc3O)ccc21 | / | / | 57* | 32* | 8 | / | 62* | 93*
Cc1cc(SCC(=O)N/N=C/c2ccc(O)c(O)c2O)c(C)cc1Br | 18 | -2 | 51* | 15 | 11 | 84* | 7 | 34
CCN(Cc1ccccc1)S(=O)(=O)c1ccc(C(=O)N(CCCN(C)C)c2nc3c(C)c(C)ccc3s2)cc1 | / | / | -5 | -7 | 0 | / | / | /
CCN(CC)c1ccc(S(=O)(=O)N2CCOCC2)cc1NC(=O)CN1C(=O)NC2(CCC(C)CC2)C1=O (configuration not stated) | / | / | -4 | 6 | 3 | / | / | /
Cc1cc(SCC(=O)N/N=C/c2ccc(O)c(O)c2)nc2ccccc12 | / | / | 49* | 16 | 3 | / | 47* | 74*
Cc1ccc(SCCNC(=O)/C=C/c2ccc([N+](=O)[O-])cc2)cc1 | -11 | 1 | 1 | 7 | 3 | 0 | / | /
CCOC(=O)c1ccc(NC(=O)CSc2nc(C)cc(=O)[nH]2)cc1 | -4 | -1 | 41* | 14 | 1 | 85* | 23 | 51*
CC(=O)Nc1cc(C(=O)CSc2nnc(C3CC3)n2C2CC2)ccc1O | / | / | 27 | 4 | 7 | / | / | /
CC1(C)CC(=O)C2=C(C1)OC(N)=C(C#N)C2c1ccccc1[N+](=O)[O-] (configuration not stated) | -52 | -1 | 186* | 165* | 119* | 14 | 93* | 114*
CCc1ccc(C(=O)/C=C/NCc2ccc(F)cc2)cc1 | 53* | -10 | -2 | 2 | 1 | 13 | / | /
COc1ccccc1NC(=O)COC(=O)c1ccc(S(=O)(=O)NCc2ccco2)cc1 | -29 | -1 | 12 | 6 | -3 | -1 | / | /
CCc1nnc(NC(=O)c2cc(-c3ccco3)nc3ccccc23)s1 | -31 | 1 | 51* | 24 | 6 | 82* | 32* | 72*

High-throughput results deposited in PubChem BioAssay by several laboratories.
